The source of these data is PubChem BioAssay (Tox21).

Unmarked numbers belong to inactive results. Results filed as inconclusive are left out. Active and inactive are the calls of the source. Unless noted, calls follow the shape of the dose curve; as a rule, active = well fitted curve in the direction sought with a large enough effect in the repeat runs; inconclusive = weak or mixed curves; inactive = no such curve, though single readings can be large; an effect the other way counts as inactive or inconclusive.

Assay [1] is described as follows: qHTS assay to identify small molecule antagonists of the glucocorticoid receptor (GR) signaling pathway - cell viability counter screen (AID 720693). Also: nearly all actives have a fitted effect of over 55% in size. On the technique in general: Quantitative high-throughput screening tests each substance at several concentrations.
Assay [2] is described as follows: qHTS assay for identifying genotoxic compounds that show differential cytotoxicity against isogenic chicken DT40 cell lines with known DNA damage response pathways - Rev3 mutant cell line (AID 743014). Also: nearly all actives have a fitted effect of over 55% in size. Also: potency is read from the fitted curve at half-maximal effect.
Assay [3] in a line: qHTS assay for identifying genotoxic compounds that show differential cytotoxicity against isogenic chicken DT40 cell lines with known DNA damage response pathways - Rad54/Ku70 mutant cell line (AID 743015). Also: nearly all actives have a fitted effect of over 60% in size.
Assay [4] is described as follows: qHTS assay to identify small molecule antagonists of the androgen receptor (AR) signaling pathway - cell viability counter screen (AID 743033; also: nearly all actives have a fitted effect of over 45% in size).
Assay [5] in a line: qHTS assay to identify small molecule antagonists of the thyroid receptor (TR) signaling pathway - cell viability counter screen (AID 743064). Also: nearly all actives have a fitted effect of over 50% in size. In short, it runs like this:
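Counter screen for cytotoxicity: compound plus T3 (1 nM final) on GH3.TRE-Luc cells, 23.5 h at 37 °C, then fluorescence viability readout with CellTiter-Fluor.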

Assay [6] in a line: qHTS assay to identify small molecule antagonists of the thyroid receptor (TR) signaling pathway (AID 743065). Also: series mostly up to about 70 µM; nearly all actives have a fitted effect of over 55% in size. An outline of the steps:
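GH3.TRE-Luc rat pituitary cells carrying two TR response elements driving luciferase were plated for 4 h, given compound plus 1 nM T3 (final), and incubated 23.5 h at 37 C. ONE-Glo luminescence measured reporter inhibition; CellTiter-Fluor fluorescence tracked cytotoxicity.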

The test system of assay [7] is thyroid hormone receptor (rat, GH3 cells). As to the kind of experiment: qHTS assay to identify small molecule agonists of the thyroid receptor (TR) signaling pathway (AID 743066; calls by dose curve).
Assay [8] deals with Estrogen receptor (Homo sapiens) (UniProt P03372). As to the kind of experiment: qHTS assay to identify small molecule antagonists of the estrogen receptor alpha (ER-alpha) signaling pathway (AID 743069; active = well fitted curve in the direction sought with a large enough effect in the signal ratio in the repeat runs, not every such curve was filed as active; the % refers to the signal ratio). An outline of the steps:
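A 17beta-estradiol challenge was applied right after compound transfer to ER-alpha-UAS-bla HEK293 cells previously kept in charcoal-stripped serum. Plates stood 18 hr at 37C and 5% CO2; fluorescence was read following 2 hr FRET substrate loading at room temperature.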

Assay [9] can be described thus: qHTS assay to identify small molecule antagonists of the estrogen receptor alpha (ER-alpha) signaling pathway - cell viability counter screen (AID 743074; calls by dose curve;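 also: HEK293 cells carrying ER-alpha-UAS-bla reporter stimulated with 17beta-estradiol; nearly all actives have a fitted effect of over 45% in size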).
Assay [10] concerns the target Estrogen receptor (Homo sapiens) (UniProt P03372). The assay can be described thus: qHTS assay to identify small molecule agonists of the estrogen receptor alpha (ER-alpha) signaling pathway (AID 743075; calls by dose curve;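 also: HEK293 GripTite cells with ER-alpha and UAS-driven beta-lactamase reporter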).
The target is the same in assay [11]. The assay can be described thus: qHTS assay to identify small molecule agonists of the estrogen receptor alpha (ER-alpha) signaling pathway using the BG1 cell line (AID 743079). Also: nearly all actives have a fitted effect of over 20% in size.
A short description of assay [12]: qHTS assay to identify small molecule antagonists of the estrogen receptor alpha (ER-alpha) signaling pathway using the BG1 cell line (AID 743080; calls by dose curve;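 also: BG1 cells stimulated with 17beta-estradiol alongside compound; series mostly up to about 70 µM; nearly all actives have a fitted effect of over 25% in size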). An outline of the steps:
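Luminescence from a 4×ERE-luciferase reporter in BG1-Luc-4E2 cells served as read-out. Cells, pre-cultured 5 days in stripped-serum phenol-red-free medium, were exposed to compound with 17beta-estradiol co-stimulation for 21.5 h at 37 C.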

Assay [13] in a line: qHTS assay to identify small molecule antagonists of the estrogen receptor alpha (ER-alpha) signaling pathway using the BG1 cell line - cell viability counter screen (AID 743081).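 Also: compound given together with 17beta-estradiol as the ER stimulus; series mostly up to about 70 µM; nearly all actives have a fitted effect of over 45% in size.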
The target of the next assay is Aromatase (Homo sapiens) (UniProt P11511). The assay can be described thus: qHTS assay to identify aromatase inhibitors (AID 743083). Also: series mostly up to about 70 µM; nearly all actives have a fitted effect of over 55% in size.
The nature of assay [14]: qHTS assay to identify small molecule antagonists of the androgen receptor (AR) signaling pathway using the MDA cell line - cell viability counter screen (AID 743041; also: nearly all actives have a fitted effect of over 45% in size). An outline of the steps: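 In this qHTS counter assay, fluorescence intensity after CellTiter-Fluor addition indicated viability of MDA-kb2 AR-luc cells given compounds and R1881 for 16 h at 37C.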
A short description of assay [15]: qHTS assay for identifying genotoxic compounds that show differential cytotoxicity against isogenic chicken DT40 cell lines with known DNA damage response pathways - wild type cell line (AID 743012). Also: nearly all actives have a fitted effect of over 60% in size. In short, it runs like this:
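Viability by ATP luminescence (CellTiter-Glo, 30 min RT) after 40 h compound treatment at 37 C/5% CO2, using 300 parental DNA repair-proficient DT40 cells per well.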

Assay [16] concerns the target Androgen receptor (Homo sapiens) (UniProt P10275). The assay can be described thus: qHTS assay to identify small molecule antagonists of the androgen receptor (AR) signaling pathway (AID 743035; active = well fitted inhibition curve with a large enough effect in the signal ratio in the repeat runs, not every such curve was filed as active; the % refers to the signal ratio). In short, it runs like this: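 Antagonist mode: AR-bla HEK293 cells co-treated with test compounds and agonist R1881 for 16 h at 37C, 5% CO2. Beta-lactamase activity read as FRET fluorescence after 2 h room-temperature substrate loading.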

Assay [17] has the same target. The assay can be described thus: qHTS assay to identify small molecule agonists of the androgen receptor (AR) signaling pathway using the MDA cell line (AID 743040; also: nearly all actives have a fitted effect of over 20% in size). In short, it runs like this:
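Cell-based luciferase reporter: MDA-kb2, MMTV promoter (AR + GR response elements). 16 h compound exposure at 37C; ONE-Glo, 30 min RT, luminescence.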

For assay [18] the target is unchanged. The assay can be described thus: qHTS assay to identify small molecule antagonists of the androgen receptor (AR) signaling pathway using the MDA cell line (AID 743042; also: nearly all actives have a fitted effect of over 55% in size). In short, it runs like this:
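MDA-kb2 cells (human breast carcinoma, stably carrying an MMTV-luciferase reporter responsive to AR and GR) were plated at 3,000 cells/well and preincubated 5 hr at 37C, then given compound plus R1881 agonist for 16 h. ONE-Glo luminescence was read.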

For assay [19] the target is unchanged. The assay can be described thus: qHTS assay to identify small molecule agonists of the androgen receptor (AR) signaling pathway (AID 743036; active = well fitted activation curve with a large enough effect in the signal ratio in the repeat runs, with a control signal flat, not every such curve was filed as active; the % refers to the signal ratio). An outline of the steps: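 In this Tox21 qHTS, 2,000 HEK293 AR-bla cells per well were incubated with compounds for 16 h at 37C and 5% CO2. Fluorescence intensity was recorded 2 h after adding LiveBLAzer B/G FRET substrate at room temperature.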

Chain of Estrogen receptor (Homo sapiens) (P03372 whole entry, looked up): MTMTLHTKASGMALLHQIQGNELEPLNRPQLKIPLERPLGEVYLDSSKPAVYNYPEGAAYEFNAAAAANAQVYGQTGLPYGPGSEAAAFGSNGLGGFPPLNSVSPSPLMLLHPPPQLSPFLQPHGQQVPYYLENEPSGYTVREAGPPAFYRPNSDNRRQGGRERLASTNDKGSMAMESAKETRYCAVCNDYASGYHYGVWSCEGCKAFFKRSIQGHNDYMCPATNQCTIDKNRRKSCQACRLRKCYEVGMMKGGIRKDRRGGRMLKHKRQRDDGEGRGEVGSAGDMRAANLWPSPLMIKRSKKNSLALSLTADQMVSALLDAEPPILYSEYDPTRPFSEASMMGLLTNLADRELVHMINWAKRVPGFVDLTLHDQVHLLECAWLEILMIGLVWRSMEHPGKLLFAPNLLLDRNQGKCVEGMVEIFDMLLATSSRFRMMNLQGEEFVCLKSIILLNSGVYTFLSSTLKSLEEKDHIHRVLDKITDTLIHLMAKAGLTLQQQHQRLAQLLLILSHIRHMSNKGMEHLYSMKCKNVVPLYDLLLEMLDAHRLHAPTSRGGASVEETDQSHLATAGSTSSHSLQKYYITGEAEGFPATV
Chain of Androgen receptor (Homo sapiens) (P10275 whole entry, looked up): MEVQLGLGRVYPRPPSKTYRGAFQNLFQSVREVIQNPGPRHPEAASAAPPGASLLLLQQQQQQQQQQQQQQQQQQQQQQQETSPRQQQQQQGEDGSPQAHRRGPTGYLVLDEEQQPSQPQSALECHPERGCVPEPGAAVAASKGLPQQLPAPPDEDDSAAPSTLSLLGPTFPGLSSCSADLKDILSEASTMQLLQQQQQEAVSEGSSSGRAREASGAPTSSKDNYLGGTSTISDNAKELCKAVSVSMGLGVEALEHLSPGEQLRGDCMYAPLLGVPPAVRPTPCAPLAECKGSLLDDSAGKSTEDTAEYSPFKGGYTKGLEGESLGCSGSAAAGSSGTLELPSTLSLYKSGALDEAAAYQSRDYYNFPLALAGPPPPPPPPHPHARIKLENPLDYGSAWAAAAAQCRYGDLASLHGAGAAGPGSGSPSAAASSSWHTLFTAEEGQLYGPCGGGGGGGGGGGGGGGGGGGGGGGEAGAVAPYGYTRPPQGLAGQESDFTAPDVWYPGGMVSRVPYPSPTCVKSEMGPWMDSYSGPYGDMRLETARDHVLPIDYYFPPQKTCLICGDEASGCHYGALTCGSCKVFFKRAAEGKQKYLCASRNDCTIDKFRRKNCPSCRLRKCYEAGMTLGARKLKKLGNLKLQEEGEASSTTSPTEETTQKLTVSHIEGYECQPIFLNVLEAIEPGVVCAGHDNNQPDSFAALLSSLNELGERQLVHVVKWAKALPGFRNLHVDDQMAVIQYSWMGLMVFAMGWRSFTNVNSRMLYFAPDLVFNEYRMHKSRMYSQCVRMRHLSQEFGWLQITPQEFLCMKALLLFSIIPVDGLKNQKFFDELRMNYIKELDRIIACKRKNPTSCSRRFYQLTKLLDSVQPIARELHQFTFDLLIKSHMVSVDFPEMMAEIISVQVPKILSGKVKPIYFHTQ
Chain of Aromatase (Homo sapiens) (P11511 whole entry, looked up): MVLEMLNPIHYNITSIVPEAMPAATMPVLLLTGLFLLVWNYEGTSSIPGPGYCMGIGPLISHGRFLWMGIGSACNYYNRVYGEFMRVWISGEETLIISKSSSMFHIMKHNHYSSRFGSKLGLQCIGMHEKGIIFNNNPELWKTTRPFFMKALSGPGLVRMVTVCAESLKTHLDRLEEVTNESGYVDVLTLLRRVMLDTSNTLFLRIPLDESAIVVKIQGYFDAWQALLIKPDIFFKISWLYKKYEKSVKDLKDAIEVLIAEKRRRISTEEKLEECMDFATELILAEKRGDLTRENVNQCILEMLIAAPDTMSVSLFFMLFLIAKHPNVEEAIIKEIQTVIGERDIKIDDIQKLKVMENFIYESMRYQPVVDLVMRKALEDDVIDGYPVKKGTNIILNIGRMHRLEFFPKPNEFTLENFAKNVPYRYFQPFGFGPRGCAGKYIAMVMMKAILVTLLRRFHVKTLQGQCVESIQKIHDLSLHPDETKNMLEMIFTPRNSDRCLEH

Take `CC(=O)OC(C)c1ccccc1` (stereo unspecified): the Potency entry in [1], in assay [2], in assay [3], in assay [5], in assay [6] and in assay [7] was “inactive” in each case. Moreover, the Potency result in [8], in [9], in assay [10] and in assay [11] was “inactive” throughout. The molecule was called inactive (in [4]; in [12]; in assay [13]; with Aromatase (Homo sapiens)).

As to `CC(Cl)COP(=O)(OCC(C)Cl)OCC(C)Cl` (stereo unspecified), the Potency result in assay [1], in assay [5], in assay [6], in assay [7], in assay [8] and in assay [9] was “inactive” in each case. In addition, the Potency entry in assay [10] and in assay [11] was “inactive” each time. Moreover, the Potency in assay [2] was 54.2 µM (active). In addition, the molecule was classed as inactive (in assay [4]; in assay [14]; in [12]; in assay [13]; with Aromatase (Homo sapiens)).

Turning to `CCC1COC(=O)O1` (stereo unspecified), the Potency result in assay [15], in assay [2], in assay [3], in [5], in assay [6] and in assay [7] was “inactive” throughout. The Potency entry in [8], in [9], in assay [10] and in assay [11] was “inactive” each time. In addition, the outcome (in assay [4]; in [14]; in [12]; in assay [13]; with Aromatase (Homo sapiens)) was inactive.

For the molecule `Nc1ccc(S(=O)(=O)Nc2ccccn2)cc1`, the Potency entry in assay [15], in assay [2], in assay [3], in [16], in assay [8] and in [9] was “inactive” throughout. Also, the Potency entry in assay [10] and in assay [11] was “inactive” each time. Further, the result (in assay [4]; in assay [17]; in assay [18]; in [12]; in assay [13]; with Aromatase (Homo sapiens)) was inactive.

Consider `O=C(O)c1c(Cl)ccc(Cl)c1Cl`, for which the Potency entry in [1], in assay [2], in assay [3], in [5], in assay [6] and in assay [8] was “inactive” throughout. Moreover, the Potency entry in assay [9], in assay [10] and in assay [11] was “inactive” in each case. The molecule was classed as inactive (in [4]; in assay [14]; in assay [12]; in [13]; in the assay with Aromatase (Homo sapiens)).

In the case of `Nc1ccc(/C=C/c2ccc(N)cc2S(=O)(=O)O)c(S(=O)(=O)O)c1`, the Potency result in assay [1], in [5], in assay [6], in assay [7], in assay [8] and in [9] was “inactive” in each case. The Potency entry in assay [10] and in [11] was “inactive” each time. For the same molecule, the call (in [4]; in assay [14]; in assay [12]; in assay [13]; with Aromatase (Homo sapiens)) was inactive.

Turning to `CC(CC(=O)O)CC(C)(C)C` (stereo unspecified), the Potency result in [15], in [2], in [3], in assay [5], in assay [6] and in assay [7] was “inactive” throughout. The Potency entry in assay [8], in [9], in assay [10] and in assay [11] was “inactive” throughout. Also, the result (in assay [4]; in assay [14]; in assay [12]; in [13]; in the assay with Aromatase (Homo sapiens)) was inactive.

`CC(C)CCCC(C)CC=O` (stereo unspecified): the Potency result in assay [15], in assay [2], in assay [3], in [5], in [6] and in assay [7] was “inactive” in each case. For the same molecule, the Potency entry in [8], in assay [9], in assay [10] and in assay [11] was “inactive” in each case. Besides, the result (in [4]; in assay [14]; in [12]; in [13]; in the assay with Aromatase (Homo sapiens)) was inactive.

On to `CC(=O)N(CC(O)CO)c1c(I)c(C(=O)NCC(O)CO)c(I)c(C(=O)NCC(O)CO)c1I` (stereo unspecified), for which the Potency entry in assay [15], in assay [2], in assay [3], in assay [5], in assay [6] and in assay [7] was “inactive” each time. Further, the Potency result in assay [8], in assay [9], in [10] and in [11] was “inactive” in each case. Also, the molecule was called inactive (in assay [4]; in assay [14]; in [12]; in assay [13]; with Aromatase (Homo sapiens)).

With `CCCCCC1Nc2cc(C(F)(F)F)c(S(N)(=O)=O)cc2S(=O)(=O)N1` (stereo unspecified), the Potency entry in assay [1], in assay [2], in [3], in assay [5], in [6] and in assay [7] was “inactive” throughout. In addition, the Potency entry in assay [8], in assay [9], in assay [10] and in assay [11] was “inactive” in each case. In addition, the call (in assay [4]; in [12]; in assay [13]; with Aromatase (Homo sapiens)) was inactive.

`NS(=O)(=O)c1ccc(Cl)c(S(N)(=O)=O)c1`: the Potency entry in assay [15], in assay [2], in assay [3], in [5], in assay [6] and in assay [7] was “inactive” throughout. The Potency entry in assay [8], in [9], in assay [10] and in [11] was “inactive” each time. The result (in assay [4]; in assay [14]; in assay [12]; in assay [13]; with Aromatase (Homo sapiens)) was inactive.

On to `CCCCOC(=O)C(C)OC(=O)CCC` (stereo unspecified), for which the Potency result in [1], in [2], in [3], in assay [5], in [6] and in [7] was “inactive” throughout. The Potency result in assay [8], in assay [9], in assay [10] and in [11] was “inactive” in each case. In addition, the outcome (in assay [4]; in [14]; in [12]; in [13]; with Aromatase (Homo sapiens)) was inactive.

For `C=C[Si](C)(C)O[Si](C)(C)C=C`, the Potency result in [1], in assay [2], in assay [3], in assay [5], in assay [6] and in assay [7] was “inactive” in each case. The Potency entry in assay [8], in assay [9], in assay [10] and in assay [11] was “inactive” throughout. The molecule was classed as inactive (in assay [4]; in assay [14]; in assay [12]; in assay [13]; with Aromatase (Homo sapiens)).

As to `C=CCOCC(O)CCl` (stereo unspecified), the Potency result in assay [15], in assay [2], in assay [3], in assay [16], in [5] and in assay [6] was “inactive” throughout. In addition, the Potency entry in assay [7], in assay [8], in [9], in [10] and in assay [11] was “inactive” throughout. Besides, the molecule was classed as inactive in [4], in assay [19], in assay [17], in [14], in [18] and in assay [12]. The molecule was classed as inactive (in assay [13]; with Aromatase (Homo sapiens)).

In the case of `Nc1cc(C(=O)O)ccc1Cl`, the Potency entry in [1], in assay [2], in [16], in [5], in assay [6] and in assay [7] was “inactive” throughout. For the same molecule, the Potency entry in [8], in [9], in assay [10] and in [11] was “inactive” in each case. Besides, the result in assay [4], in assay [19], in [17], in assay [14], in [18] and in assay [12] was inactive. Besides, the result (in [13]; with Aromatase (Homo sapiens)) was inactive.

Consider `CCOC(=O)CCCCCCCCC(=O)OCC`, for which the Potency in [2] was 61.1 µM (active). For the same molecule, the result (in assay [4]; in [14]; in assay [12]; in [13]; with Aromatase (Homo sapiens)) was inactive. The Potency result in [5], in [6], in assay [7], in assay [8], in [9] and in assay [10] was “inactive” throughout.

`NC(=O)NNC(N)=O`: the Potency entry in assay [15], in assay [2], in assay [3], in assay [6], in assay [7] and in [8] was “inactive” in each case. Further, the Potency entry in assay [9], in assay [10] and in [11] was “inactive” in each case. Besides, the result (in assay [4]; in assay [14]; in assay [12]; in assay [13]; with Aromatase (Homo sapiens)) was inactive.
